Our source for the INHIBITION values is ChEMBL document CHEMBL4513216, “Probing the Open Global Health Chemical Diversity Library for Multistage-Active Starting Points for Next-Generation Antimalarials” (ACS Infect Dis, 2020).

In all, about 69,000 compounds went through this assay and about 8,600 (12%) showed an effect of 50% or more. The list comes from a sample in which strong results are over-represented; it also holds similar structures and randomly drawn compounds.

This assay has as its system Plasmodium berghei. Put plainly: Screen against P. berghei liver stage (PbLuc), transformed with Luciferase, at 10uM. It counts as functional, HepG2. As to conditions: tested at 10 uM.
For `Cc1ccc(C(=O)N2CCCC(Nc3ccc(F)cc3)C2)cc1` (stereo not given), the INHIBITION is recorded as 36%.
The same measure for `CNC(=O)c1cccc(CCNc2ccc(C#N)cn2)c1`: -11%.
`Cc1cc(NCc2cccnc2)n2nc(C)cc2n1`: the INHIBITION came to -10.4%.
`CN(C)Cc1ccc(CNC(=O)NCC2(C)CCCS2)cc1` (stereo not given): the INHIBITION is reported as 49.3%.
As for `Cn1nc(C(C)(C)C)cc1NC(=O)Cn1ccnc1`, the figure is 11.2%; as for `Cc1nc2cc(CNC(=O)C3CC(=O)N(C4CCCC4)C3)ccc2n1C` (stereo not given), 53.7%; as for `CN(Cc1cnn(C)c1)C(=O)NCC1CCS(=O)(=O)C1` (stereo not given), -22.3%.
The same measure for `Cc1ccc2c(c1)C1(CC2)CCN(c2nncs2)CC1`: 56.8%; for `CCc1nnc(CN(CC)C(=O)C2CC(=O)N(CC)C2)o1` (stereo not given): 39.1%.
For `CCC(NC(=O)CCCNC(=O)OC)c1cc(F)ccc1F` (stereo not given), the INHIBITION is given as -13.6%.
Take `Cc1ccccc1CS(=O)(=O)CC(=O)NCc1ccccc1F`: the INHIBITION is given as -15.8%.
As to `CCS(=O)(=O)N1CCN(C(=O)C(C)C)CC2(CC(=O)N(C)C2)C1` (stereo not given), the INHIBITION was 45.8%.
The same measure for `CCN1CCN(c2ncc(-c3cc(C)no3)c(-c3ccc(C)s3)n2)CC1`: 57.4%.
As for `COCC1CN(Cc2ccc(C)o2)Cc2nnn(CC3CC3)c21` (stereo not given), the figure is -8.19%; as for `O=C1CC[C@H]2[C@H](CCN2S(=O)(=O)C2CC2)N1CCN1CCCC1`, 85.6%; as for `CC(c1nc(C2CC2)no1)N(C)Cc1ccc(C#N)cc1` (stereo not given), -4.4%.
The same measure for `CC1=N[C@@]2(CC[C@@H]3CN(CC(C)C)C[C@@H]32)C(=O)N1C`: 18.5%; for `COCCCC1CCCN(C(=O)CCc2csc(N)n2)C1` (stereo not given): 35.8%.
As for `Nc1nnnn1NCc1cccc2ccccc12`, the INHIBITION is given as 23.4%.
Take `CNC(=O)C1CCN(C(=O)CCn2cccn2)CC1`: the INHIBITION is on record as 62.8%.
As for `Cc1cccc(C(=O)N2C[C@@H]3C(CC(=O)N4CCCC4)[C@@H]3C2)n1` (stereo not given in full), the INHIBITION is given as -2.35%.
The same measure for `Cc1ccnc(NC(=O)c2ccc(Br)o2)c1`: -51.5%; for `Cc1nc(CN(C)CC2CCCN2c2cccnn2)nc2ccccc12` (stereo not given): 60.9%.
The same measure for `CNCC(=O)N1CCCC(c2nccnc2Oc2cccc(F)c2)C1` (stereo not given): 49.5%; for `CN(C)CCN1CCCC12CCCN(Cc1ccoc1)C2` (stereo not given): 21.6%.
Take `CN(C)c1nccc(N(C)Cc2ncnn2C)n1`: the INHIBITION is recorded as 32%.
For the molecule `CCN1CCC(NC(=O)NCC(O)c2ccc(Cl)c(F)c2)CC1` (stereo not given), the INHIBITION is 43.1%.
In the case of `CN1CCCc2c1nc1c(c2N)CCCC1`, the INHIBITION came to 7.38%.
For the molecule `Cc1cnc(CCNC(=O)C2CCN(S(=O)(=O)c3ccc(F)cc3)C2)s1` (stereo not given), the INHIBITION is -21.8%.
For the molecule `O=C(CSC1CCc2ccccc2NC1=O)Nc1ccc(CCO)cc1` (stereo not given), the INHIBITION came out at -10.8%.
Regarding `COc1ccc(CC(=O)N2CCC3(CC2)CCN(CC(C)C)C3=O)cc1`, the INHIBITION is 35.8%.
Turning to `Cc1cc(C)n2ncc(CN3CCC(Cn4cc(CO)nn4)CC3)c2n1`, the INHIBITION stood at 20.1%.
Take `CN(C)c1cc(C2CCCN2)ccn1` (stereo not given): the INHIBITION is recorded as 33.54%.
Regarding `Cc1ccc(OCCCNC(=O)C(C)Sc2nncn2C)cc1` (stereo not given), the INHIBITION was determined as 50.8%.
As for `Cc1cc(-c2cnc(N3CCOCC3)nc2-c2ccc(C)s2)on1`, the figure is 53%; as for `CC(C)N1CCN(C(=O)C(C)n2cncn2)CC1` (stereo not given), 19.6%; as for `Cc1cc(CN2CCC(C3Nc4ccccc4S(=O)(=O)N3)CC2)oc1C` (stereo not given), 32.8%.
The same measure for `Cc1cc(C)cc(C(=O)NCCCNc2ncccn2)c1`: 55.4%; for `CNc1ncc(CN(C)C(=O)c2cccc(Cn3cccn3)c2)cn1`: 18.5%; for `CCCn1ncc(CN2CCCC(C(=O)c3ccc(SC)cc3)C2)c1C` (stereo not given): 83.9%.
For `CCc1c(C)n(C)c2nc3ccccc3n2c1=O`, the INHIBITION is reported as -13.8%.
`CC(C)Oc1ncccc1CNC(=O)N1CCC(n2cccc2)CC1`: the INHIBITION is on record as -69%.
As for `Cc1ccc(OCC(C)NS(C)(=O)=O)cc1C` (stereo not given), the INHIBITION came to 15.7%.
On to `CN(C)c1ncc(-c2cncn2CCc2ccc3c(c2)OCCO3)cn1`, for which the INHIBITION stood at -12.3%.
`Cc1noc(C2CCN(Cn3cc(Cl)cn3)CC2)n1`: the INHIBITION was determined as 37.9%.
As for `Cn1ccnc1CN1CCCC2(CCN(CC3CCCO3)CC2)C1` (stereo not given), the figure is 38.1%; as for `COc1cc(CNCCn2cc(C)cn2)c2c(c1)CC(C)O2` (stereo not given), 75.2%; as for `COc1ccc(C(CO)NC(=O)Nc2cccc(C(C)=O)c2)cc1` (stereo not given), -6.51%.
As for `Cc1nc(CCCNC(=O)c2c(F)cc(F)cc2F)n[nH]1`, the figure is 33.7%.
On to `O=c1cc(Cn2ccnc2)nc2n1CCCN(S(=O)(=O)C1CC1)C2`, for which the INHIBITION came to -10.2%.
As for `O=C(NCc1ccncc1)C1=NOC2(CCCNC2)C1` (stereo not given), the figure is -6.21%.
The same measure for `Cc1ccc(F)c(S(=O)(=O)N2CCCC2c2ccncc2)c1` (stereo not given): 45.3%; for `Cc1csc(N2CCN(Cc3cnc(C)s3)CC2C)n1` (stereo not given): 21.6%.
On to `Cc1occc1C(=O)N1CCC[C@]2(C[C@@H](OCc3ccccn3)CO2)C1`, for which the INHIBITION is on record as 22.9%.
The same measure for `COc1ccccc1C(=O)Nc1cc(CC(C)C)nn1C`: 12.7%.
For `CCN(CC)CCCC(C)NC(=O)c1cccnc1-n1cccn1` (stereo not given), the INHIBITION came to -7.13%.
The same measure for `CC(C)NC(=O)c1ccc2c(c1)nc1n2CCN(Cc2ccccc2)C1`: 33.3%; for `CCN1CCN(Cc2coc(-c3cccc(F)c3)n2)CC1`: 65.2%; for `CN(C)CC1CN(Cc2cccc(C#N)c2)Cc2nccn2C1` (stereo not given): -62.8%.
As for `Cc1nccn1Cc1cccc(CNC(=O)c2ccn(C)c(=O)c2)c1`, the figure is 53.8%; as for `Cc1noc(C2CCC3(CCN(C(=O)c4ncccn4)CC3)O2)n1` (stereo not given), -14.2%; as for `Cn1ccnc1CNC(=O)c1cnc(C2CCNCC2)cn1`, 33%.
Regarding `O=c1c2cc3c(cc2nnn1Cc1ccccc1)OCCO3`, the INHIBITION came to 15.1%.
As for `Cc1nc(N2CCCC2)nc2c1CCN(Cc1nccn1C)CC2`, the figure is 46.6%.
Consider `CC(C)N(C)C(=O)C1CCC(=O)N(CCc2cccc(F)c2)C1` (stereo not given), for which the INHIBITION was determined as 52.3%.
As to `CCN(CC)C(=O)CN1CCCC(c2nc(C)c3c(n2)N(C)CCC3)C1` (stereo not given), the INHIBITION worked out at 36%.
The same measure for `Cc1cccnc1CN1CCN(c2noc(-c3ccccc3)n2)CC1`: -13.2%; for `Cc1cc(CN(CCO)Cc2cc(Br)ccc2F)no1`: 37.8%; for `Cc1ccccc1CC1(CO)CCCN(c2ncncc2C(C)C)C1` (stereo not given): 68.4%.
On to `CCc1n[nH]c(C2CN(C(=O)CCc3cccs3)CCO2)n1` (stereo not given), for which the INHIBITION stood at 51.3%.
Turning to `CN1CCN(Cc2ccc(-c3ccc4[nH]ccc4c3)nc2)CC1`, the INHIBITION came out at 27.5%.
The same measure for `CCOc1ccc(C2SCC(=O)Nc3c2c(=O)[nH]n3C(C)C)cc1` (stereo not given): 44.9%.
`Cc1noc(C2CCC3(CCN(C(=O)c4sccc4C)CC3)O2)n1` (stereo not given): the INHIBITION is on record as -54.7%.
Consider `COc1ccccc1CN1CCCC(Cc2nccnc2N)C1` (stereo not given), for which the INHIBITION is reported as 21.1%.
As for `CN(Cc1ccccc1)C(=O)Cn1nc(N2CCSCC2)ccc1=O`, the figure is -22.9%; as for `Cc1cccnc1NCCNC(=O)c1cnc(-c2ccccn2)nc1O`, 92.1%; as for `O=S(=O)(NCC1OCCc2cn(CC3CCOCC3)nc21)C1CC1` (stereo not given), 29.8%.
`CC(=O)c1ccccc1-c1cc(C(=O)O)cc(S(=O)(=O)NC(C)C)c1`: the INHIBITION was -9.2%.
As for `Cn1c(=O)[nH]c2cc(C(=O)OCCCn3ccccc3=O)ccc21`, the figure is 60%; as for `O=C(O)c1cc(C=Cc2ccccc2)ncn1`, -20.2%; as for `Cc1ccc(CN2C[C@H]3CN(Cc4ccccc4Cl)CCN3C2=O)cc1`, -45.5%.
Consider `Cc1cc(CN2CCN(C(=O)NC(C)Cn3cccn3)CC2)no1` (stereo not given), for which the INHIBITION is on record as -17.78%.
As for `CC(=O)N1CCC[C@@H](NCc2cccc(F)c2)[C@@H]1c1ccc(C)s1`, the figure is -32.2%.
As for `Cc1ccc(C(=O)N2C[C@@H](N3CCN(C)CC3)[C@H]3OCCC[C@H]32)cn1`, the figure is 10.4%; as for `O=S1(=O)NC(c2ccnc(N3CCCC3)n2)=Nc2ccccc21`, 33.2%.
As for `c1ccc(Cc2nnc(CN3CCOC(Cn4cccn4)C3)o2)cc1` (stereo not given), the figure is 19.4%.
`Cn1cnc2cc(C(=O)N3CCN(CCO)[C@@H]4CS(=O)(=O)C[C@@H]43)ccc21`: the INHIBITION was found to be 73.6%.
As to `CN(C)C(=O)c1nnc2ccc(N3CCOCC3)cc2n1`, the INHIBITION came out at -13.9%.
As for `Fc1ccc(F)c(CN2CCC(c3cc4ncccc4cn3)CC2)c1`, the figure is 63.8%; as for `COCC1CN(Cc2ccoc2)Cc2nn(C)cc21` (stereo not given), 24.1%; as for `Cc1cccc(CO[C@H]2CO[C@@]3(CCN(S(=O)(=O)N(C)C)C3)C2)n1`, 55.5%.
With `CN(C)C(=O)CN1C[C@H]2CC[C@@H](C1)N(C/C=C/c1ccc(F)cc1)C2`, the INHIBITION is on record as 52.5%.
The same measure for `Cn1ccc(CN2CCCC23CCN(Cc2nccn2C)CC3)n1`: 27.6%; for `O=C(NCC[S+]([O-])Cc1ccccc1)c1ccc2[nH]c(=O)[nH]c2c1` (stereo not given): 35.2%.
As for `CNC(=O)c1cc2c(nc1NCC(C)C)CCN(CCOC)CC2`, the figure is 21.1%; as for `Cc1cc(C)cc(CN2C[C@@H]3OCCN(CC(=O)N(C)C)[C@@H]3C2)c1`, 66.6%; as for `Cc1nn(C)c2cnn(CC(=O)NCc3ccccc3F)c12`, 41.6%.
On to `COc1ccccc1OC1(C(=O)O)CCN(c2ccccn2)CC1`, for which the INHIBITION was 40.5%.
As for `CCS(=O)(=O)N1CCc2c(cccc2NCc2nc(C)c(C)o2)C1`, the figure is 52.6%; as for `O=C(c1ccco1)N1CC[C@@H]2O[C@@H](COCCN3CCCC3)CC[C@@H]21`, 83.5%; as for `O=C(Nc1ccc(-n2cccn2)cc1)N1CCC(O)C1` (stereo not given), 42.3%.
Take `Cc1cc2nc(C(C)C)cc(NCCc3ccncc3)n2n1`: the INHIBITION was found to be 34%.
As for `CC(=O)N(CCc1nc(-c2cc(C(N)=O)co2)cs1)C(C)C`, the figure is -49.3%; as for `N#Cc1cnn(-c2ccc(C(=O)N(C3CCCCC3)C3CC3)cc2)c1N`, 17.5%.
Regarding `O=C(c1ccc2[nH]cnc2c1)N1CCC(COc2ccccn2)CC1`, the INHIBITION stood at 32.3%.
